# Assay outcomes (PubChem)
# The list is not random: actives were taken first. Their share in the collection is about 1.5%.
# IDH1 R132H inh: blocks human mutant IDH1 R132H enzyme; IDH1-R132H enzyme, NADPH consumption, diaphorase/resazurin fluorescence; Potency, µM (series often up to 76.6 µM), without a hit: at the highest dose activity change, negative = inhibition, most hits filed as inhibitors; 0.093% of 390,000 active; AID 602179; note: potency is the fitted concentration of half-maximal effect; % is set by controls: 0 for no effect and ±100 for the full control effect; nearly all actives have a fitted effect of over 65% in size
#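 IDH1-R132H (0.5 ug/mL) preincubated 30 min with compound, then NADPH (0.016 mM) and alpha-KG (2 mM) added; 80 min at RT, pH 7.5. Remaining NADPH coupled via diaphorase/resazurin to fluorescence (540/590 nm); concentration-response curves normalized to no-enzyme control.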
# FBPA coupling cs: coupling enzyme interference in Giardia aldolase counter-screen; coupling enzyme system counterscreen, AmpLite Red fluorescence; 0.67% of 290,000 active; activity change, negative = inhibition, % at 58.2 µM, hits read low; AID 2472; in the data active = activity change below about -30%; note: % is set by controls: 0 for no effect and ±100 for the full control effect
#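 Counterscreen of the coupled detection system alone, without aldolase: glyceraldehyde-3-phosphate coupling enzymes plus AmpLite Red readout. Compounds at 57.5 uM final, 10 min RT preincubation, 20 min RT reaction, fluorescence 525/598 nm.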
# Eya2 phos inh: inhibitors of human Eya2 phosphatase activity; Potency, µM (titrated, usually from 76.9 µM), for inactives: top-dose activity, negative = inhibition, hits mostly inhibitors; AID 488837; recombinant Eya2, OMFP fluorescence dephosphorylation (OMFP is methylfluorescein phosphate); 0.006% of 330,000 active; O00167; note: potency is the fitted concentration of half-maximal effect; % is set by controls: 0 for no effect and ±100 for the full control effect
#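 Eya2 (0.2 uM) preincubated 10 min at ambient with compound, then OMFP substrate added at 50 uM; 10 min reaction in 50 mM HEPES pH 7.5, 50 mM NaCl, 5 uM MgCl2, 0.05% BSA, 1 mM DTT. Fluorescence read at Ex 485/Em 525 nm.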
# TrxR1 substrate: is turned over as a substrate by rat TrxR1 | Potency, µM (titrated, usually from 114 µM), without a hit: at the highest dose activity change, negative = substrate turnover | AID 588456 | 0.01% of 390,000 active | purified TrxR1 substrate turnover, NADPH consumption readout | O89049; note: potency is the fitted concentration of half-maximal effect; % is set by controls: 0 for no effect and ±100 for the full control effect; nearly all actives have a fitted effect of over 50% in size
# Target sequence (O89049 whole entry, looked up): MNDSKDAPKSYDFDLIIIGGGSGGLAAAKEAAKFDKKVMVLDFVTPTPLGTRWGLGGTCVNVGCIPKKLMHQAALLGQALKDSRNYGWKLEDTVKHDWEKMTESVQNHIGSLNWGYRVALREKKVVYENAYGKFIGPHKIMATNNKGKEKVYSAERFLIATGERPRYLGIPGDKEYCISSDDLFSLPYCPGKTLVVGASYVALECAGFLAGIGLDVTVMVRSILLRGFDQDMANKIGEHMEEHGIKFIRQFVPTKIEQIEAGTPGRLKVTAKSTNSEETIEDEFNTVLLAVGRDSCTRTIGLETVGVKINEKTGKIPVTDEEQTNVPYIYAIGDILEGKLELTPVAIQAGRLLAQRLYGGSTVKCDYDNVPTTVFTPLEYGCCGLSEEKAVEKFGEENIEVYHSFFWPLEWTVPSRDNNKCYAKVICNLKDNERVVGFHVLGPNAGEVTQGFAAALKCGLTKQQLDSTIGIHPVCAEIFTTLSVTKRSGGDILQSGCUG
#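 Rat TrxR1, dispensed at 90 nM, was prereduced with 400 uM NADPH (final) for 5 min at ~22 deg C, then incubated with compound 15 min before 400 uM selenite. A first-read NADPH fluorescence drop versus no-compound background flagged substrates.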
# TrxR1 inh-1: rat TrxR1 inhibition; O89049; recombinant rTrxR1, NADPH fluorescence consumption, selenite substrate; Potency, µM (series often up to 114 µM), for inactives: top-dose activity change, negative = inhibition, hits mostly inhibitors; 1% of 390,000 active; AID 588453; note: potency is the fitted concentration of half-maximal effect; % is set by controls: 0 for no effect and ±100 for the full control effect; nearly all actives have a fitted effect of over 65% in size
#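 Rat TrxR1 (90 nM in the dispensed reagent) was pre-reduced with 400 uM NADPH for 5 min at room temperature, then incubated with compound for 15 min. After 400 uM selenite was added, NADPH fluorescence (Ex 340/Em 450 nm) was followed for 8 min.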
# TRb SRC2 Alpha: TRb-SRC2 (human) interaction inhibition; shares compounds with TrxR1 inh-1; AlphaScreen TRb LBD-SRC2 peptide binding, luminescence; 50% of 30 active; Potency, µM; calls by dose curve
# HepG2 tox: HepG2 cytotoxicity, 72 h ATP readout; 50% of 40 active; shares compounds with TrxR1 inh-1; Potency, µM; HepG2 viability, ATP luminescence (CellTiter-Glo), 72 h; calls by dose curve
# AR-SRC2 inh: disrupts human androgen receptor binding to SRC2 peptide. 25 tested, under 10 active. shares compounds with TrxR1 inh-1. calls only. AR-LBD Tx-SRC2-3 fluorescence polarization, 3 h; call rule not given here
# PPARg-DRIP2 inh: disrupts human PPARgamma binding to DRIP-2 peptide; shares compounds with TrxR1 inh-1; 25 tested, under 10 active; PPARg LBD / Texas Red DRIP-2 peptide, fluorescence polarization, 3 h; AID 2449; Potency, µM; calls by dose curve
# VDR-SRC2 FP sel: selectivity of TRb-SRC2 inhibitors: human vitamin D receptor-SRC2 inhibition; shares compounds with TrxR1 inh-1; VDR LBD/SRC2-3 peptide, fluorescence polarization, 3 h; Potency, µM; 25 tested, under 10 active; AID 2455; calls by dose curve
# TRb SRC2 FluoFP: disrupts human TRb binding to fluorescein-SRC2 peptide; shares compounds with TrxR1 inh-1; TRb LBD / fluorescein-SRC2 peptide, fluorescence polarization; Potency, µM; 20 tested, under 10 active; AID 2487; call rule not given here
# GR counterassay: inhibits human glutathione reductase in TrxR1 counterassay; activity change, negative = inhibition, % at 57.1 µM; AID 652020; purified GR, DTNB reduction absorbance 405 nm kinetic; 55 tested, under 10 active; shares compounds with TrxR1 inh-1
# TrxR1 inh-2: blocks rat thioredoxin reductase 1 in hit validation. shares compounds with TrxR1 inh-1. recombinant TrxR1, NADPH fluorescence consumption, selenite substrate. Potency, µM, hits mostly inhibitors. 50% of 55 active. AID 652023
# TrxR1 insulin: inhibits TrxR1-driven insulin reduction; Potency, µM; 20% of 55 active; shares compounds with TrxR1 inh-1; TrxR1 Trx-coupled insulin reduction, NADPH absorbance 340 nm;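 active = compounds with a measured potency under 100 micromolar; inconclusive = filed, but no rule given; inactive = potency at or above that, or unmeasurable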
# TrxR1 inh-3: rat thioredoxin reductase 1 inhibition, DTNB assay | 90% of 55 active | Potency, µM | purified TrxR1, DTNB reduction, A412 | shares compounds with TrxR1 inh-1;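 active = a half-inhibiting concentration could be measured and was below 100 µM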
# Active calls of the source: *; i = inactive; ? = inconclusive; . = not tested or not shown; ! = not confirmed by another sample; [ ] = remark or other dose. Unless noted, calls come from the whole dose curve; as a rule, active = well fitted curve in the direction sought with a large enough effect; inconclusive = small, poorly fitted or top-dose-only effect, or another doubt; inactive = no such curve, though single readings can be large; an effect the other way counts as inactive or inconclusive.
SMILES,IDH1 R132H inh,FBPA coupling cs,Eya2 phos inh,TrxR1 substrate,TrxR1 inh-1,TRb SRC2 Alpha,HepG2 tox,TRb SRC2 FluoFP,others
O=C(COC(=O)c1ccc(C(F)(F)F)cc1)NC(=O)C1CCCCC1,.,.,.,-3%,22%,i,i,i,
CC(=O)Nc1ccc(SC[C@H](Cc2ccccc2)N2CC[C@@H](N)CCC2=O)cc1,.,.,.,-8%,-18%,.,.,.,
Cc1ccc2nc(-c3ccccc3F)c(Nc3ccc(Cl)cc3)n2c1,-7%,.,.,94%,15%,.,.,.,
Cc1cccc(C(=O)Nc2nnc(S(=O)(=O)N(C)Cc3ccco3)s2)c1,42%,.,0%,0%,45µM*!,.,.,.,GR counterassay=-3;TrxR1 inh-2=?;TrxR1 insulin=?;TrxR1 inh-3=49µM*
COC(=O)CC1c2ccccc2C=C(/C=C/c2ccc3c(c2)OCO3)N1C(=O)OC (centres undefined),.,0,.,.,.,.,.,.,
CS(=O)(=O)c1ccc(C(=O)NCC(=O)NC2C3CC4CC(C3)CC2C4)cc1[N+](=O)[O-] (centres undefined),.,.,.,.,.,3.8µM*,22µM*,.,AR-SRC2 inh=i;PPARg-DRIP2 inh=i;VDR-SRC2 FP sel=i
CCC(C)(C)n1nnnc1C(c1ccc(O)cc1)N1CCc2ccccc2C1 (centres undefined),-3%,5,2%,7%[57.1 µM],16µM*,.,.,.,GR counterassay=-21;TrxR1 inh-2=7.5*;TrxR1 insulin=i;TrxR1 inh-3=0.24µM*
COc1cc(/C=C2/C(=O)c3cccc([N+](=O)[O-])c3C2=O)c(Br)cc1O,3%,-9,0%,-16%,28µM*,.,.,.,
O=C(CCCN1C(=O)/C(=C/c2ccco2)SC1=S)Nc1ccccc1C(=O)O,-1%,2,1%,4%[57.1 µM],?,.,.,.,
COCCn1nnnc1C(c1ccc(O)c(OC)c1)N1CCc2ccccc2C1 (centres undefined),3%,-3,24%,20%[57.1 µM],5.6µM*,.,.,.,GR counterassay=0;TrxR1 inh-2=4.7*;TrxR1 insulin=i;TrxR1 inh-3=0.27µM*
O=C(Nc1cccc(Cl)c1)c1ccccc1,10%,.,6%,7%[57.1 µM],9%[57.1 µM],.,.,.,
O=C(NN=Cc1ccc([N+](=O)[O-])cc1)c1ccncc1,10%,.,.,2%[2.29 µM],7%[2.29 µM],.,.,.,
CN(C)c1ccc(/C=C/c2ccnc3c([N+](=O)[O-])cccc23)cc1,.,.,.,-7%,-15%,.,.,.,
Cc1cc(C(=O)OCC(=O)NC(=O)C2CCCCC2)ccc1[N+](=O)[O-],.,.,.,-2%,3%,i,?,i,
CCn1c(O)c(/C=N/N=C2CCCC2)c2ccc(C3=NNC(=O)CC3)cc21,2%,1,6%,3%,-7%,.,.,.,
